Rows were chosen to be rich in hits. Some 0.51% of all compounds tested hit in one or more screens of this group.
FMDV Renilla: antivirals against foot and mouth disease virus replicon. FMDV replicon cells, Renilla luciferase signal. Potency, µM (highest dose often 57.5 µM), without a hit: top-dose activity change, negative = inhibition, usual class: inhibitors. 120,000 compounds, 0.32% hits. AID 1745857; note: nearly all actives have a fitted effect of over 55% in size
FMDV FLuc: shows antiviral activity against foot and mouth disease virus; FMDV antiviral cell assay, firefly luciferase signal; Potency, µM (doses to about 57.5 µM), without a hit: at the highest dose activity change, negative = inhibition, most hits filed as inhibitors; 120,000 compounds, 0.23% hits; AID 1745856; note: nearly all actives have a fitted effect of over 60% in size
* = called active by the depositor; ? = inconclusive; [ ] = dose if it differs, or a comment. Calls come from the whole dose curve. % is set by controls: 0 for no effect and ±100 for the full control effect; potency is the fitted concentration of half-maximal effect.

SMILES	FMDV Renilla	FMDV FLuc
CCOC(=O)C1CCCN(S(=O)(=O)c2ccc3c(c2)CCCN3C(C)=O)C1 (stereo unspecified)	151%	-32%
COc1ccc(N(Cc2cc(CN3CCOCC3)cs2)S(=O)(=O)c2cc(C)cc(C)c2)cc1	-1%	25µM*
O=C(NC1CC1)c1ccc(NC(=O)c2cc(-c3ccco3)nc3ccccc23)cc1	16%	0%
CS(=O)(=O)N1CCc2cc(C(=O)Nc3ccc(C(F)(F)F)cc3)ccc21	32µM*	?
C(#Cc1ccccc1)C[N+]1(CC#Cc2ccc(C#CC[N+]3(CC#Cc4ccccc4)CCOCC3)cc2)CCOCC1	-13%	-8%
COc1cccc(CN2CCC(C(O)(c3ccccc3)c3ccccc3)CC2)c1OC	16%[1.06 µM]	?
CCCCOC(=O)c1ccc(NC(=O)c2cc(=O)c3ccccc3o2)cc1	-5%	-19%
CCOc1ccc(-c2cc(C(=O)O)c3ccccc3n2)cc1	?	56%
CCOc1ccc2nc(NC(=O)CS(=O)(=O)c3ccc(Cl)cc3)sc2c1	?	8.9µM*
CN(CC(=O)Nc1ccccc1Cl)CC(=O)N(CCC#N)c1ccccc1F	8%	17%
CC(=O)Nc1ccc(CNCc2csc(C)n2)cc1	-12%	-12%
Cc1csc(NC(=O)c2ccc(Oc3ccc(Br)cc3)nc2)n1	13µM*	?
CC(C)C1C(C#N)=C(N)OC2=C1C(=O)CC(C)(C)C2 (stereo unspecified)	1%	1%
CC(=O)N1c2c(cc(Br)cc2S(=O)(=O)Nc2ccc(OC(F)(F)F)cc2)CC1C (stereo unspecified)	190%	?
Cc1cc(Br)ccc1NC(=O)Cn1nc(-c2cccs2)oc1=O	-11%	-9%
COc1ccc(Cl)cc1-n1c(/C=C/c2cccc3ccccc23)nc2ccccc2c1=O	24%	-23%
CCOC(=O)N1CCc2c(sc(NCc3ccc(OCC)cc3)c2C(=O)Nc2ccc(OC)cc2OC)C1	24%	25µM*
C[C@@H]1O[C@@H](O[C@@H]2C=C3CC[C@@H]4[C@H](CC[C@]5(C)[C@@H](c6ccc(=O)oc6)CC[C@]45O)[C@@]3(C)CC2)[C@H](O)[C@H](O)[C@H]1O	-79%	-85%
O=[N+]([O-])c1ccc(N/N=C/c2c[nH]c3ccccc23)c(S(=O)(=O)Nc2ccccc2Cl)c1	68%	-18%
CCc1ccc(-c2noc(CN3CCCc4c(C(=O)NC(C)C)cccc43)n2)cc1	7%	21%
CCC[N+]1(CC#CCC(c2ccccc2)c2ccccc2)CCCCC1	4µM*	?
C=C(C)COc1ccc2c(C)c(CCC(=O)NCc3ccc(S(N)(=O)=O)cc3)c(=O)oc2c1	7.1µM*	4.5µM*
CCOc1ccc(Nc2nc(N3CCOCC3)c3cnn(C)c3n2)cc1	3%	2%
CC(C)c1ccc(-c2csc(Nc3ccc(C(=O)O)c(O)c3)n2)cc1	-3%	94%
CCC(C)NC(=O)c1ccc(N(C)C2CCCCC2)cc1 (stereo unspecified)	-3%[1.06 µM]	205%
SMILES	FMDV Renilla	FMDV FLuc
O=C(CN1C(=O)c2ccccc2S1(=O)=O)c1ccc(-c2ccc(Br)cc2)cc1	-10%	33%
Cc1cccc(Cn2c(=O)n(-c3ccccc3C)c(=O)c3c2c2cc(C)ccc2n3C)c1	-9%	-16%
O=C(CNC(=O)NC(Cc1c[nH]c2ccccc12)C(=O)O)Nc1ccc2ccccc2c1 (stereo unspecified)	2%	35%
COc1ccccc1-c1nnc(SCC(=O)c2ccc(Br)s2)n1C	8%	22%
CCOC(=O)CSC(C(=O)NC(N)=O)C(C)C (stereo unspecified)	-10%	6%
CCCOc1ccc(C(=O)C(CCC(CNC(C)(C)C)C(=O)c2ccc(OCCC)cc2)CNC(C)(C)C)cc1 (stereo unspecified)	28µM*	?
O=C(NC1CCCCC1C(F)(F)F)c1ccc2ncsc2c1 (stereo unspecified)	144%	8.9µM*
N#Cc1cc2c(nc1N1CCN(C(C(=O)O)c3c[nH]c4cc(F)ccc34)CC1)CCCC2 (stereo unspecified)	-15%	-13%
O=C(CCCc1c[nH]c2ccccc12)Nc1ccc2ncccc2c1	5%	0%
Cc1nc(/C=C/c2ccc(Cl)cc2)sc1C(=O)O	12%	0.89µM*
CC1CCCCC1NC(=S)Nc1cccc2cnccc12 (stereo unspecified)	?	14µM*
N#Cc1c(NC(=O)CSc2nccn2Cc2ccccc2)sc2c1CCC2	20%	94%
COc1cccc(CNC(=O)c2nc(-c3ccccc3)oc2C)c1	11%	31%
O=C1CN=C(c2ccccc2Cl)c2cc(Cl)ccc2N1Cc1cccc(Cl)c1	32µM*	25µM*
CCCc1cc(=O)[nH]c(SC(C)C(=O)NC(=O)NC2CCCCC2)n1 (stereo unspecified)	?	10µM*
Cc1ccccc1C(=O)N1CCN(c2ccc(NC(=O)c3ccc4c(c3)OCCO4)cc2)CC1	16µM*	?
Cc1nnsc1C(=O)Nc1ccc(S(=O)(=O)N2CCCCC2)cc1	-3%	-9%
O=[N+]([O-])c1cccc(CON=C2CCC3(CC2)OCCO3)c1	-8%	2µM*
Cc1cccc(COc2ccc(/C=C(\C#N)c3nc4ccccc4[nH]3)cc2)c1	?	0%
CCCCCc1ccc(-c2ccc(-c3ccc(C#N)cc3)cc2)nc1	-1%	4%
CCn1cc(C(=O)NCC(C)(CC)N2CCOCC2)c2ccccc21 (stereo unspecified)	-3%	181%
Cc1nc2nncn2c(NCc2ccc(Cl)cc2)c1C	1.4µM*	?
CCN(c1ccc2sc(C(=O)NCCC(C)C)cc2c1)S(C)(=O)=O	25µM*	?
COc1ccc(N(CC(F)(F)F)C(=O)Cn2cnc3c2c(=O)n(C)c(=O)n3C)cc1	-7%	-6%
COc1ccc2c(C)c(CCC(=O)Nc3ccc(C)cc3O)c(=O)oc2c1	-7%	2%
SMILES	FMDV Renilla	FMDV FLuc
Cc1nc(-c2ccc(C)c(N3CCN(C(=O)Nc4cccc(Cl)c4C)CC3)c2)no1	?	25µM*
CC(OC(=O)c1ccc2c(c1)NC(=O)CS2)C(=O)c1ccccc1 (stereo unspecified)	14%	84%
Cc1ccc2[nH]c(C)c(/C=C/c3cc[n+](C)cc3)c2c1	11µM*	13µM*
Cc1cccc(OCc2nc3c4c(ncn3n2)OC2=C(C(=O)CCC2)C4c2ccco2)c1C (stereo unspecified)	?	20µM*
N#CCOc1ccc2ccccc2c1	1%	13µM*
CC(=O)NC(Sc1ccc(Cl)cc1)C(=O)c1ccccc1 (stereo unspecified)	-16%	-8%
c1ccc2c(c1)OCCOCCOCCOc1ccccc1OCCO2	-7%	-2%
COc1ccc(CNC(=O)C(C)OC(=O)c2ccc3c(c2)NC(=O)CS3)cc1OC (stereo unspecified)	?	25µM*
CCOc1ccc(CN(CC)Cc2cc(=O)n3[nH]c(-c4cccc(C)c4)cc3n2)cc1	-11%	-13%
COC(=O)c1ccc(COc2ccc3c(=O)c(-c4ccccc4OC)c(C)oc3c2)cc1	-35%	1µM*
CCc1ccc(NC(=O)c2sc3nc4c(cc3c2N)CN(C(C)C)CC4)cc1	25µM*	0%
Cc1cccc(Nc2nc(C(=O)N3CCC(C)CC3)cs2)c1	13µM*	25µM*
COc1ccc2c(C)c(CCC(=O)NCc3ccc(S(=O)(=O)N(C)C)cc3)c(=O)oc2c1	-16%	-6%
N#Cc1ccc(C(=O)Nc2ccc3nc(CCc4ccccc4)[nH]c3c2)cc1	-10%	-7%
Cc1cc(C)c2c(C)c(C(=O)O)oc2c1	56%	35%
C=CCNC(=O)NC(=O)COC(=O)c1c(C)c(CC)nc2ccccc12	25µM*	18µM*
Cc1cc(N2CCOCC2)nc(N2CCN(C(=O)Nc3ccccc3)CC2)n1	-4%	0%
O=C(Oc1cccc2cccnc12)c1cccc2ccccc12	12%	127%
